# Assay results taken from PubChem BioAssay (EPA / NIEHS).
# Values joined by “and” are separate entries in the source; they are usually repeats but may differ in a detail not shown here. Equal values may be shown once. Records with an inconclusive call do not appear. More than one record can exist for a structure, and the calls need not agree. Active and inactive are the calls of the source. The calls were made as follows, unless noted: active = hit-call score of the fitted dose curve at least 0.9, where 1 is the maximum; inconclusive = response in the unintended direction; inactive = score below 0.9.
# How the values were obtained:
# [1] = test system: Sodium/Iodide Symporter (NIS), SLC5A5 (gene 6528); test: CPHEA_Stoker_NIS_Inhibition_RAIU: CPHEA's Radioactive Iodide Uptake (RAIU) Assay for Sodium/Iodide Symporter (NIS) Inhibition, Stoker and Laws Labs (AID 2283841)
# Method in brief: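 Iodide uptake read as CPM of intracellular 125I (final 329 pM) after 2 h room-temperature exposure in HEPES-buffered HBSS, pH 7.4. Human NIS-expressing HEK293T cells; six concentrations 0.001–100 uM, 0.5% DMSO, normalised to DMSO wells.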
# [2] = test system: chicken Androgen Receptor (AR), gene 422165; test: ATG_chAR_XSP2: Attagene TRANS-FACTORIAL Multi-Species (XSP2) HepG2 Assay for chicken Androgen Receptor (AR) (AID 2283819);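 also: hits raise reporter mRNA above DMSO so potency is for activation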
# Method in brief: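 Readout is reporter mRNA induction via RT-PCR/capillary electrophoresis after 24 h chemical exposure, positive direction relative to DMSO. Transiently transfected HepG2 express chimeric chicken AR–GAL4; AR stimulated by 3 nM 6-alpha-fluorotestosterone and 1.5 nM norgestrel.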
# [3] = test system: frog Estrogen Receptor (ER), gene 398734; test: ATG_frER1_XSP2: Attagene TRANS-FACTORIAL Multi-Species (XSP2) HepG2 Assay for frog Estrogen Receptor (ER) (AID 2283821);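 also: hits raise reporter mRNA above DMSO baseline so potency means agonist or activator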
# Method in brief: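 Reporter mRNA induction, detected as fluorescence after RT-PCR and capillary electrophoresis, is the endpoint; activity is fitted upward against DMSO. Cells are human liver HepG2 carrying transfected NR-Gal4 chimeras with GAL4-UAS-driven reporters, harvested 24 h post-dosing.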
# [4] = test system: zebrafish Estrogen Receptor (ER2b), gene 317733; test: ATG_zfER2b_XSP2: Attagene TRANS-FACTORIAL Multi-Species (XSP2) HepG2 Assay for zebrafish Estrogen Receptor (ER2b) (AID 2283823);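 also: fitted upward as reporter gain over DMSO so potency reflects activation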
# Method in brief: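 Read-out: fluorescent reporter mRNA, measured by RT-PCR then capillary electrophoresis after HpaI digestion. HepG2 cells carried transiently transfected multi-reporter TRANS constructs (NR-Gal4 chimeras); 24 h chemical exposure; activity scored upward versus DMSO control.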
# [5] = test system: frog Androgen Receptor (AR), gene 399456; test: ATG_frAR_XSP2: Attagene TRANS-FACTORIAL Multi-Species (XSP2) HepG2 Assay for frog Androgen Receptor (AR) (AID 2283824);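 also: reporter mRNA from GAL4-UAS units driven by Xenopus AR-Gal4 chimera; actives raise reporter signal above DMSO so AC50 reflects agonist-like induction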
# Method in brief: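 Reporter transcript induction, read by RT-PCR with fluorescent capillary electrophoresis, in human liver HepG2 cells carrying an exogenous Xenopus AR-Gal4 fusion and GAL4-driven reporters; chemical exposure 24 hours, activity scored upward against DMSO controls.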
# [6] = target: Estrogen receptor (Homo sapiens) (UniProt P03372); test: ATG_hERa_XSP2: Attagene TRANS-FACTORIAL Multi-Species (XSP2) HepG2 Assay for human Estrogen Receptor (ERa) (AID 2283827)
# Method in brief: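 Trans-activation of exogenous human ERa-Gal4 chimera read in HepG2 as reporter transcript after 24 h exposure; medium included 3 nM 6-alpha-fluorotestosterone and 1.5 nM norgestrel. Quantified by RT-PCR with capillary electrophoresis, positive-direction fitting against DMSO.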
# [7] = test system: frog Estrogen Receptor (ER2), gene 100174814; test: ATG_frER2_XSP2: Attagene TRANS-FACTORIAL Multi-Species (XSP2) HepG2 Assay for frog Estrogen Receptor (ER2) (AID 2283828)
# Method in brief: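 Cells were transfected with reporter constructs under GAL4-UAS control, dosed with chemicals for 24 h, then lysed for RNA; the frog ER2-driven reporter mRNA was quantified by capillary electrophoresis of labeled PCR fragments, with activity fitted upward from DMSO.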
# [8] = target: Peroxisome proliferator-activated receptor gamma (Homo sapiens) (UniProt P37231); test: ATG_hPPARg_XSP2: Attagene TRANS-FACTORIAL Multi-Species (XSP2) HepG2 Assay for human Peroxisome Proliferator-activated Receptor gamma (PPARg) (AID 2283829);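 also: actives raise reporter mRNA above DMSO so AC50 reflects PPARg activation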
# Method in brief: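 HepG2 cells transiently transfected with multiplexed GAL4-UAS reporter units for chimeric NR-Gal4 receptors, dosed 24 h. Reporter mRNA quantified by RT-PCR, 6-FAM labeling, HpaI digestion and capillary electrophoresis; gain-of-signal fitted against DMSO baseline.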
# [9] = target: mouse Peroxisome Proliferator-activated Receptor gamma (PPARg), Pparg (gene 19016) (UniProt P37238); test: ATG_mPPARg_XSP2: Attagene TRANS-FACTORIAL Multi-Species (XSP2) HepG2 Assay for mouse Peroxisome Proliferator-activated Receptor gamma (PPARg) (AID 2283830);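 also: hits are gains in reporter mRNA above DMSO so AC50 marks activation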
# Method in brief: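 Multiplexed TRANS reporter readout: after 24 h chemical exposure of transfected HepG2 cells (with 3 nM 6-alpha-fluorotestosterone, 1.5 nM norgestrel present), RNA reverse-transcribed, amplified, 6-FAM-labelled and resolved by capillary electrophoresis; mouse PPARg-Gal4 induction scored against DMSO.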
# [10] = target: zebrafish Thyroid Hormone Receptor alpha (TRa), thraa (gene 30670) (UniProt Q98867); test: ATG_zfTRa_XSP2: Attagene TRANS-FACTORIAL Multi-Species (XSP1) HepG2 Assay for zebrafish Thyroid Hormone Receptor alpha (TRa) (AID 2283832);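 also: actives raise zebrafish TRa-Gal4 reporter transcript above DMSO baseline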
# Method in brief: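 Readout is reporter mRNA induction, quantified by RT-PCR and capillary electrophoresis with fluorescent labelling, after 24 h compound exposure of transiently transfected HepG2 cells carrying NR-Gal4 chimera reporters. Activity fitted upward relative to DMSO.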
# [11] = ATG_M_61_XSP2: Attagene TRANS-FACTORIAL Multi-Species (XSP2) HepG2 Assay for M61 Transcription Factor (Internal Marker) (AID 2283835; active = hit-call score of the fitted dose curve at least 0.9, where 1 is the maximum; inactive = score below 0.9;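 also: active means a rise in signal above the DMSO baseline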)
# Method in brief: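 Transient MRTU transfection of human HepG2; 24 h chemical dosing with 3 nM 6-alpha-fluorotestosterone + 1.5 nM norgestrel added for AR stimulation. RNA isolated, RT, PCR, FAM-labelled, HpaI cut, CE read. Positive direction vs DMSO.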
# [12] = target: zebrafish Thyroid Hormone Receptor beta (TRb), thrb (gene 30607) (UniProt Q9PVE4); test: ATG_zfTRb_XSP2: Attagene TRANS-FACTORIAL Multi-Species (XSP1) HepG2 Assay for zebrafish Thyroid Hormone Receptor beta (TRb) (AID 2283836)
# Method in brief: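 Reporter transcripts were measured by RT-PCR with fluorescent primer extension and capillary electrophoresis, 24 h after chemical dosing of transiently transfected HepG2 cells. Activity was scored as upward signal versus DMSO baseline.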
# [13] = target: human Thyroid hormone Receptor alpha (TRa), THRA (gene 7067) (UniProt P10827); test: ATG_hTRa_XSP2: Attagene TRANS-FACTORIAL Multi-Species (XSP2) HepG2 Assay for human Thyroid hormone Receptor alpha (TRa) (AID 2283838)
# Method in brief: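 Gain-of-signal in reporter mRNA, relative to DMSO, after 24 h dosing of transfected HepG2; quantitation by RT-PCR fragment analysis on capillary electrophoresis.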
# [14] = target: frog Thyroid hormone Receptor alpha (TRa), thra-a (gene 397942) (UniProt P15204); test: ATG_frTRa_XSP2: Attagene TRANS-FACTORIAL Multi-Species (XSP2) HepG2 Assay for frog Thyroid hormone Receptor alpha (TRa) (AID 2283839)
# Method in brief: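 HepG2 cells transiently transfected with multiplexed GAL4-UAS reporter units expressing chimeric frog TRα-Gal4; reporter mRNA read 24 h after dosing by RT-PCR, FAM-labelled primer extension, HpaI digest and capillary electrophoresis. Gain of signal fitted versus DMSO.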
# [15] = target: human Thyroid hormone Receptor beta (TRb), THRB (gene 7068) (UniProt P10828); test: ATG_hTRb_XSP2: Attagene TRANS-FACTORIAL Multi-Species (XSP2) HepG2 Assay for human Thyroid hormone Receptor beta (TRb) (AID 2283840);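 also: actives raise reporter mRNA so potency reflects agonist-like gain of signal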
# Method in brief: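 HepG2 cells were transiently transfected with GAL4-UAS multiplexed reporter units expressing chimeric NR-Gal4 proteins, dosed 24 h; reporter mRNA was quantified by RT-PCR, fluorescent labeling, HpaI digestion and capillary electrophoresis, fitted for gain of signal versus DMSO.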
# [16] = ATG_M_19_XSP2: Attagene TRANS-FACTORIAL Multi-Species (XSP2) HepG2 Assay for M32 Transcription Factor (Internal Marker) (AID 2283822)
# Method in brief: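 Internal background marker in a multi-species nuclear receptor TRANS panel: transfected HepG2 cells exposed 24 h, with 3 nM 6-alpha-fluorotestosterone and 1.5 nM norgestrel present. Readout is RT-PCR of reporter transcripts resolved by capillary electrophoresis, gain-of-signal versus DMSO.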
# [17] = target: Nuclear receptor subfamily 1 group I member 2 (Mus musculus) (UniProt O54915); test: ATG_mPXR_XSP2: Attagene TRANS-FACTORIAL Multi-Species (XSP1) HepG2 Assay for mouse Pregnane X Receptor (PXR) (AID 2283831)
# Method in brief: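 HepG2 cells transiently transfected with GAL4-UAS reporter units expressing chimeric NR-GAL4 proteins; reporter mRNA measured 24 h after dosing by RT-PCR with 6-FAM labelling and capillary electrophoresis, gain of signal relative to DMSO.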
# [18] = test system: zebrafish Peroxisome Proliferator-activated Receptor gamma (PPARg), gene 557037; test: ATG_zfPPARg_XSP2: Attagene TRANS-FACTORIAL Multi-Species (XSP2) HepG2 Assay for zebrafish Peroxisome Proliferator-activated Receptor gamma (PPARg) (AID 2283833);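 also: actives increase reporter signal over DMSO so AC50 reflects activation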
# Method in brief: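 HepG2 cells transiently transfected with GAL4-UAS reporter units expressing a zebrafish PPARg–GAL4 chimera; compound exposure 24 h. Reporter mRNA quantified by RT-PCR with fluorescent labelling and capillary electrophoresis; gain of signal fitted relative to DMSO baseline.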
# [19] = test system: turtle Thyroid Hormone Receptor, alpha (TRa), gene 101949057; test: ATG_trTRa_XSP2: Attagene TRANS-FACTORIAL Multi-Species (XSP1) HepG2 Assay for turtle Thyroid Hormone Receptor, alpha (TRa) (AID 2283834);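 also: hits raise reporter mRNA over the DMSO baseline so AC50 marks activators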
# Method in brief: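 HepG2 cells transiently transfected with multiplexed GAL4-UAS reporter units expressing chimeric NR-Gal4 proteins were dosed for 24 hours. Reporter mRNA was quantified by RT-PCR with 6-FAM labelling and capillary electrophoresis, gain of signal scored against DMSO.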
# [20] = ATG_XTT_Cytotoxicity_XSP2: Cytotoxicity Assessment in the Attagene TRANS-FACTORIAL Multi-Species (XSP2) HepG2 Assay (AID 2283837)
# Method in brief: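 XTT-based cell number read-out in human HepG2 liver cells carrying transfected reporter units, measured 24 h after chemical dosing. Activity is signal loss versus DMSO baseline.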
# Chain of human Thyroid hormone Receptor alpha (TRa), THRA (gene 7067) (P10827 whole entry, looked up, the tested form may be a part): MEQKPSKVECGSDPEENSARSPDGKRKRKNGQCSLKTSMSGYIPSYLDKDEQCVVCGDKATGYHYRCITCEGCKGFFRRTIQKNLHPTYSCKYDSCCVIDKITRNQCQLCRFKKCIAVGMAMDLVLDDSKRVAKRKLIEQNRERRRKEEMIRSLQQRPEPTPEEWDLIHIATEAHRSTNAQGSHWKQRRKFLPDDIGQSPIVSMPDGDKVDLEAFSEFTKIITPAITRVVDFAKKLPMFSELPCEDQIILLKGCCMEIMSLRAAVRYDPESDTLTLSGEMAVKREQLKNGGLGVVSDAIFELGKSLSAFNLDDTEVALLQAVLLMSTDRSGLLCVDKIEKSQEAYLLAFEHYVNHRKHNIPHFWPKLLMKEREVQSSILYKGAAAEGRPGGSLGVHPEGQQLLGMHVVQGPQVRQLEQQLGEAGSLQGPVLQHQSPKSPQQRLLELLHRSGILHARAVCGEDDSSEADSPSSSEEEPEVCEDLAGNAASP
# Chain of zebrafish Thyroid Hormone Receptor alpha (TRa), thraa (gene 30670) (Q98867 whole entry, looked up, the tested form may be a part): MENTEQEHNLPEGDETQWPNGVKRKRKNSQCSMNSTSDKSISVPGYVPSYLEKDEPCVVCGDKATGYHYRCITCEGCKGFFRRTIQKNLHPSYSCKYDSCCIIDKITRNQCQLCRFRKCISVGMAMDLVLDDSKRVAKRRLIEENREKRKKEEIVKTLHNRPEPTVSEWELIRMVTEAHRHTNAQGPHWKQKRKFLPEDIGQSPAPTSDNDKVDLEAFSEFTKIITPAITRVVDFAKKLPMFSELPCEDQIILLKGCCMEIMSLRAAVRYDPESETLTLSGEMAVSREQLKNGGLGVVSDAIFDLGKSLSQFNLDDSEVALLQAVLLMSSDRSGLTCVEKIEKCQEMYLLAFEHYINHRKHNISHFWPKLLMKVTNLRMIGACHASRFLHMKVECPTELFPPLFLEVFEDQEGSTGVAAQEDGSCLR
# Chain of mouse Peroxisome Proliferator-activated Receptor gamma (PPARg), Pparg (gene 19016) (P37238 whole entry, looked up, the tested form may be a part): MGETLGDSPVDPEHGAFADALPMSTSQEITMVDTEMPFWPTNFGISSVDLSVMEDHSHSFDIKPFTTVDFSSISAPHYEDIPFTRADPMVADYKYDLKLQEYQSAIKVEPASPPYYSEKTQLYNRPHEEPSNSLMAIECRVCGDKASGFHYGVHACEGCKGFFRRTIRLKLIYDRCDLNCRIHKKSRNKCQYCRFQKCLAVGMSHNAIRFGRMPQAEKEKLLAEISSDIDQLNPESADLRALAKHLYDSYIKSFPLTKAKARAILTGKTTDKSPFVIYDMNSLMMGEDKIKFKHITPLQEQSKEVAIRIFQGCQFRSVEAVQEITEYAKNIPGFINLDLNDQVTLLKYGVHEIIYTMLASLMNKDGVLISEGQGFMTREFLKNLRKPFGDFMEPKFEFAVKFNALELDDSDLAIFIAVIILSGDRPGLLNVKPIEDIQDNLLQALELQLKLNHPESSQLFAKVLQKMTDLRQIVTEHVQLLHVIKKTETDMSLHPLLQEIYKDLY
# Chain of Estrogen receptor (Homo sapiens) (P03372 whole entry, looked up, the tested form may be a part): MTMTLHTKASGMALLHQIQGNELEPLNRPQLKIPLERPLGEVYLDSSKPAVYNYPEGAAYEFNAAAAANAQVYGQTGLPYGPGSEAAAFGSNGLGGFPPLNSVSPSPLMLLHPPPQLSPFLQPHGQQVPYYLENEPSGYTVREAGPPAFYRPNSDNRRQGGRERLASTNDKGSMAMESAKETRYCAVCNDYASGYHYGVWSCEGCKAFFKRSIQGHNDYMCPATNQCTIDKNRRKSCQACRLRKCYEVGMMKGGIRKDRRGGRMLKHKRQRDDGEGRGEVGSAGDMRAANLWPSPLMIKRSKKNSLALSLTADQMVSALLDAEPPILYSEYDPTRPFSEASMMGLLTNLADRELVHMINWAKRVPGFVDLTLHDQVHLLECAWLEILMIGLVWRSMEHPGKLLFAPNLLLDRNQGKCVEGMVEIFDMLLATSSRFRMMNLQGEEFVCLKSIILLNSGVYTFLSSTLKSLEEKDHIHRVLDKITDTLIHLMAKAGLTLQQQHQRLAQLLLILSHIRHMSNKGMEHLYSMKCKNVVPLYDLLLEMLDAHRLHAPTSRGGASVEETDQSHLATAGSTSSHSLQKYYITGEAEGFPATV
# Chain of frog Thyroid hormone Receptor alpha (TRa), thra-a (gene 397942) (P15204 whole entry, looked up, the tested form may be a part): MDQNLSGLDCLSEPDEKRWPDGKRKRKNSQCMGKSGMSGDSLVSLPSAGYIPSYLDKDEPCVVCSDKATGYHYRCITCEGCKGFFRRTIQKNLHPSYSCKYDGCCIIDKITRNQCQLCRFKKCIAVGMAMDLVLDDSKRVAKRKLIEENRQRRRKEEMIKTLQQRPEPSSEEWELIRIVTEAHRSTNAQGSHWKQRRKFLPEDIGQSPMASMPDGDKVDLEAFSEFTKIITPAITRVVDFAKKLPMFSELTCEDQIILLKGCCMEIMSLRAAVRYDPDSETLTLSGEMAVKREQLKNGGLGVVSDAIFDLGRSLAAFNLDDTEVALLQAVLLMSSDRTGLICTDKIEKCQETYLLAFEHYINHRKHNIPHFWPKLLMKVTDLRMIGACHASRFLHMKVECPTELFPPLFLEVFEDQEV
# Chain of Peroxisome proliferator-activated receptor gamma (Homo sapiens) (P37231 whole entry, looked up, the tested form may be a part): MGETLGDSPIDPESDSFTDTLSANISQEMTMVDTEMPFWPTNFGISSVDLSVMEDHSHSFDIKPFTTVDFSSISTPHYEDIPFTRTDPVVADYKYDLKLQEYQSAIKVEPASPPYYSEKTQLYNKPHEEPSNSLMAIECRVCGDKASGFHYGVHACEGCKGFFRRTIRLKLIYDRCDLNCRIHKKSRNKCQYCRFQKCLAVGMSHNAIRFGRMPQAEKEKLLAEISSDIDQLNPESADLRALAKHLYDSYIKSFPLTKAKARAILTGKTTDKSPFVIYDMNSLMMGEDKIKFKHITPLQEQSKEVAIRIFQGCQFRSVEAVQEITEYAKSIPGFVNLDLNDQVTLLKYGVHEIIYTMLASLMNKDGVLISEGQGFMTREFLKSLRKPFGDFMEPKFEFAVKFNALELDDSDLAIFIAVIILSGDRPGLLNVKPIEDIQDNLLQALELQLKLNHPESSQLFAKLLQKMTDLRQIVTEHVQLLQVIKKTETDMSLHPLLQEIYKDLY
# Chain of zebrafish Thyroid Hormone Receptor beta (TRb), thrb (gene 30607) (Q9PVE4 whole entry, looked up): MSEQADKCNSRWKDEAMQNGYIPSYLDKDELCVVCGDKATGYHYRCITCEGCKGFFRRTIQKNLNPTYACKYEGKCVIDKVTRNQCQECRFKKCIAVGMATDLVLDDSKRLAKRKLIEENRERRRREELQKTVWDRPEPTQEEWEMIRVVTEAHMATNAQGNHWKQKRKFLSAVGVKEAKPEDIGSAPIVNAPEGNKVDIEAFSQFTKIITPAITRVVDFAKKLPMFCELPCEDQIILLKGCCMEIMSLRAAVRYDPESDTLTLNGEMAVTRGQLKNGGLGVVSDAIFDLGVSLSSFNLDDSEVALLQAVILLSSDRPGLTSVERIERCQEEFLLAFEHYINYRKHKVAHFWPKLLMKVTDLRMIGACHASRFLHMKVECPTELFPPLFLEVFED
# Chain of Nuclear receptor subfamily 1 group I member 2 (Mus musculus) (O54915 whole entry, looked up, the tested form may be a part): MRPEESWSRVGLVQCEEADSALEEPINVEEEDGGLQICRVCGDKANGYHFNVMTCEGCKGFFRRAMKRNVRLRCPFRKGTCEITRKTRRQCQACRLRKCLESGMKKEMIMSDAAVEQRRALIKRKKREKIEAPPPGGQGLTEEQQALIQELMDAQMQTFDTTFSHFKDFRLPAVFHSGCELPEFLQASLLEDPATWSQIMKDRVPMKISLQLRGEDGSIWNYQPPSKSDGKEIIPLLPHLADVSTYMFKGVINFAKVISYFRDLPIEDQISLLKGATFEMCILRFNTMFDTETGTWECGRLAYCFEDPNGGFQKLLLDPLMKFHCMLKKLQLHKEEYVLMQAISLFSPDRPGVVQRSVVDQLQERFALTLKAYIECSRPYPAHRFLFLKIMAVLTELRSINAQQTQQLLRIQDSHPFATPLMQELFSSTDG
# Chain of human Thyroid hormone Receptor beta (TRb), THRB (gene 7068) (P10828 whole entry, looked up, the tested form may be a part): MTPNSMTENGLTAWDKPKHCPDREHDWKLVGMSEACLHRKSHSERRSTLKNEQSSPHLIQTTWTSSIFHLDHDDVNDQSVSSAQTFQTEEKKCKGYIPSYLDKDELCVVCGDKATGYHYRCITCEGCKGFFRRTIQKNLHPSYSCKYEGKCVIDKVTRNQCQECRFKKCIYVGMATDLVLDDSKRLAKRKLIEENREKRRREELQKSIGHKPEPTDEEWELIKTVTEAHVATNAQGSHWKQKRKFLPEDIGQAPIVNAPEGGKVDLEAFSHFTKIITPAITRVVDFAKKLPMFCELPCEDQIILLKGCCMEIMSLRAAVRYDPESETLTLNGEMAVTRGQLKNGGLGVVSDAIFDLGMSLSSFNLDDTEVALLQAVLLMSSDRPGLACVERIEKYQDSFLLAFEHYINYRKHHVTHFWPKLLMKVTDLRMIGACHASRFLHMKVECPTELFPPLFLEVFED
compound,measurement,setting,value
O=c1cc(-c2ccccc2)oc2ccccc12,outcome,[1],inactive
O=C(C=Cc1ccccc1)OCc1ccccc1,outcome,[1],inactive
CC/C=C\C/C=C\C/C=C\CCCCCCCC(=O)O,outcome,[1],inactive
CCCCCCCC[N+](C)(CCCCCCCC)CCCCCCCC,AC50,[1],10.4 µM (active)
O=C(c1ccc(O)cc1)c1ccc(O)cc1O,AC50,[2],10 µM (active)
same,AC50,[3],3.84 µM (active)
same,AC50,[4],3.62 µM (active)
same,outcome,[5],inactive
same,AC50,[6],3.48 µM (active)
same,AC50,[7],2.54 µM (active)
same,outcome,[8],inactive
same,outcome,[9],inactive
same,outcome,[10],inactive
same,outcome,[11],inactive
same,outcome,[12],inactive
same,outcome,[13],inactive
same,outcome,[14],inactive
same,outcome,[15],inactive
CO[Si](OC)(OC)c1ccccc1,outcome,[1],inactive
NC(CO)(CO)CO,outcome,[1],inactive
CCCCCCCCCCOS(=O)(=O)O,AC50,[1],8.08 µM (active)
Oc1ccc(Cl)cc1Cc1cc(Cl)ccc1O,AC50,[1],9.92 µM (active)
c1ccc2c(c1)ccc1cc3c(ccc4ccccc43)cc12,outcome,[1],inactive
CCOC(=O)Cc1cccc2ccccc12,outcome,[1],inactive
CCN(CCC#N)c1ccc(N=Nc2c(Cl)cc([N+](=O)[O-])cc2Cl)cc1,outcome,[1],inactive
CC(C)(C)c1ccc(OC(=O)c2ccccc2O)cc1,outcome,[1],inactive
COC(=O)c1c(C)cc(O)c(C)c1O,AC50,[3],12.1 µM (active) and 17.5 µM (active)
same,outcome,[16],inactive
same,AC50,[4],39.7 µM (active) and 71.2 µM (active)
same,AC50,[6],10.5 µM (active) and 53.7 µM (active)
same,AC50,[7],27.7 µM (active) and 27.2 µM (active)
same,AC50,[8],100 µM (active) and 66.6 µM (active)
same,AC50,[9],64.5 µM (active)
same,outcome,[9],inactive
same,AC50,[17],10.7 µM (active) and 27.3 µM (active)
same,outcome,[10],inactive
same,outcome,[18],inactive
same,outcome,[19],inactive
same,outcome,[11],inactive
same,outcome,[12],inactive
same,outcome,[20],inactive
same,outcome,[13],inactive
same,outcome,[14],inactive
same,outcome,[15],inactive
CN(C)c1ccc(C(=N)c2ccc(N(C)C)cc2)cc1,AC50,[1],19.8 µM (active)
